Results as given in PubChem BioAssay (Tox21).
Records with an inconclusive call do not appear. Calls of active or inactive are those of the source. Calls come from the whole dose curve; as a rule, active = well fitted curve in the direction sought with a large enough effect in the repeat runs; inconclusive = weak or mixed curves; inactive = no such curve, though single readings can be large; an effect the other way counts as inactive or inconclusive.

Experiments:
[1] = Human pregnane X receptor (PXR) small molecule agonists, qHTS cell viability counter screen (AID 1346977); note: nearly all actives have a fitted effect of over 50% in size; note: potency is the fitted concentration of half-maximal effect
Outline: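 Tox21 qHTS format; PXR-Luc HepG2, 2,000/well, charcoal-stripped FBS 5%. Cpd exposure 24hr. Read: CellTiter-Fluor fluorescence, multiplexed with luciferase.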

[2] = Caspase-3/7 induction in HepG2 cells by small molecules, qHTS assay (AID 1346978); note: nearly all actives have a fitted effect of over 15% in size
Outline: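 Wild-type HepG2 cells (2,000/well) were settled 5 h at 37 C, 5% CO2, then exposed to compounds in DMSO for 17 h. Caspase-3/7 activity was read by luminescence 30 min after adding Caspase-Glo 3/7 reagent at room temperature.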

[3] = Caspase-3/7 induction in CHO-K1 cells by small molecules, qHTS cell viability counter screen (AID 1346979); note: nearly all actives have a fitted effect of over 35% in size; note: potency is the fitted concentration of half-maximal effect
Outline: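 CellTiter-Fluor viability check, qHTS format: wild-type CHO-K1, 16hr compound treatment, 1hr reagent incubation, fluorescence read.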

[4] = Caspase-3/7 induction in CHO-K1 cells by small molecules, qHTS assay (AID 1346980); note: nearly all actives have a fitted effect of over 15% in size
Outline: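 Wild-type cells were seeded at 1,500 per well and settled 5 hr at 37 C, 5% CO2, then exposed to DMSO-dissolved compounds for 17 hr. Caspase-Glo 3/7 reagent was added, and luminescence was read after 30min at room temperature.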

[5] = Caspase-3/7 induction in HepG2 cells by small molecules, qHTS cell viability counter screen (AID 1346981); note: nearly all actives have a fitted effect of over 30% in size; note: potency is the fitted concentration of half-maximal effect
Outline: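 After a 5-hr attachment period at 37 C and 5% CO2, wild-type HepG2 cells received compounds in DMSO. Sixteen hours later CellTiter-Fluor was dispensed and the fluorescent signal quantified after a further hour.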

[6] = biological target: Cytochrome P450 2C9 (Homo sapiens) (UniProt P11712); experiment: Cytochrome P450 Family 2 Subfamily C Member 9 (CYP2C9) small molecule antagonists: luciferase reporter qHTS assay (AID 1671198); note: nearly all actives have a fitted effect of over 50% in size; note: potency is the fitted concentration of half-maximal effect
Outline: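 CYP2C9 activity was measured with a P450-Glo proluciferin substrate. Enzyme–substrate mix was held with compound for 10 min at room temperature, then NADPH regeneration solution was added for 1 h at 37C. Luciferin product was read as luminescence.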

[7] = biological target: Cytochrome P450 1A2 (Homo sapiens) (UniProt P05177); experiment: Cytochrome P450 Family 1 Subfamily A Member 2 (CYP1A2) small molecule antagonists: luciferase reporter qHTS assay (AID 1671199); note: nearly all actives have a fitted effect of over 50% in size; note: potency is the fitted concentration of half-maximal effect
Outline: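 Room-temperature CYP1A2 reaction with proluciferin substrate: compounds added from DMSO, 10 min preincubation, NADPH regeneration for 1 h. Luciferin detection reagent then added; luminescence recorded as RLU.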

[8] = biological target: Voltage-gated inwardly rectifying potassium channel KCNH2 (Homo sapiens) (UniProt Q12809); experiment: Human Ether-a-go-go-Related Gene (hERG) channel small molecule antagonists: fluorescence cell-based qHTS assay (AID 1671200); note: nearly all actives have a fitted effect of over 50% in size; note: potency is the fitted concentration of half-maximal effect
Outline: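 Kinetic two-minute fluorescence traces, sampled at 1 s, were collected following thallium stimulus of U2OS cells (1000 per well) that had been cultured overnight at 37 C and loaded with FluxOR II.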

[9] = biological target: Cytochrome P450 3A4 (Homo sapiens) (UniProt P08684); experiment: Cytochrome P450 Family 3 Subfamily A Member 4 (CYP3A4) small molecule antagonists: luciferase reporter qHTS assay (AID 1671201); note: nearly all actives have a fitted effect of over 50% in size; note: potency is the fitted concentration of half-maximal effect
Outline: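 Proluciferin-to-luciferin conversion by CYP3A4, NADPH-regenerated, 1 h RT; luminescence read as RLU. Ketoconazole as control.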

[10] = biological target: Nuclear receptor subfamily 1 group I member 2 (Rattus norvegicus) (UniProt Q9R1A7); experiment: Rat pregnane X receptor (rPXR) activation by small molecules, qHTS assay (AID 1346983); details: rPXR luciferase reporter cells, One-Glo luminescence, 24 h; max activation: hits give high values; note: nearly all actives have a fitted effect of over 20% in size
Outline: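 Cell-based rPXR luciferase reporter assay, 2,000 cells per well, rested 5hr at 37 C before compound addition in DMSO, then 24 hr at 37 C. One-Glo reagent was added and luminescence read after 30 min at room temperature.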

[11] = biological target: Nuclear receptor subfamily 1 group I member 2 (Homo sapiens) (UniProt O75469); experiment: CYP3A4 induction through human pregnane X receptor (PXR) by small molecules, qHTS assay (AID 1346984); note: nearly all actives have a fitted effect of over 40% in size
Outline: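 Cells (DPX-2; HepG2 with PXR element plus CYP3A4-promoter luciferase) settled 5hr, then were treated 24hr at 37C. A 3hr, 3uM-final Luciferin-IPA step preceded luminescence measurement with One-Glo.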

[12] = biological target: Cytochrome P450 2D6 (Homo sapiens) (UniProt P10635); experiment: Cytochrome P450 Family 2 Subfamily D Member 6 (CYP2D6) small molecule antagonists: luciferase reporter qHTS assay (AID 1671196); note: nearly all actives have a fitted effect of over 50% in size; note: potency is the fitted concentration of half-maximal effect
Outline: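 Room-temperature luminescent CYP2D6 activity assay: compound preincubated 10 min with enzyme–substrate mix, NADPH-initiated reaction 1 h, detection reagent 20 min before reading.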

[13] = biological target: Cytochrome P450 2C19 (Homo sapiens) (UniProt P33261); experiment: Cytochrome P450 Family 2 Subfamily C Member 19 (CYP2C19) small molecule antagonists: luciferase reporter qHTS assay (AID 1671197); note: nearly all actives have a fitted effect of over 65% in size; note: potency is the fitted concentration of half-maximal effect
Outline: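 Inhibition of CYP2C19 was scored from loss of luminescence in a P450-Glo proluciferin substrate assay, NADPH-started and run 1 h at 37C, with ketoconazole as positive control.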

[14] = biological target: Nuclear receptor subfamily 1 group I member 2 (Homo sapiens) (UniProt O75469); experiment: Human pregnane X receptor (PXR) small molecule agonists, qHTS assay (AID 1346982); note: nearly all actives have a fitted effect of over 35% in size; note: potency is the fitted concentration of half-maximal effect
Outline: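 Tox21 qHTS; PXR-Luc HepG2; compounds pinned from DMSO; 24 hr, 37 C; ONE-Glo luciferase detection, 30 min room temperature.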
% is set by controls: 0 for no effect and ±100 for the full control effect.

Sequence of Cytochrome P450 3A4 (Homo sapiens) (P08684 whole entry, looked up): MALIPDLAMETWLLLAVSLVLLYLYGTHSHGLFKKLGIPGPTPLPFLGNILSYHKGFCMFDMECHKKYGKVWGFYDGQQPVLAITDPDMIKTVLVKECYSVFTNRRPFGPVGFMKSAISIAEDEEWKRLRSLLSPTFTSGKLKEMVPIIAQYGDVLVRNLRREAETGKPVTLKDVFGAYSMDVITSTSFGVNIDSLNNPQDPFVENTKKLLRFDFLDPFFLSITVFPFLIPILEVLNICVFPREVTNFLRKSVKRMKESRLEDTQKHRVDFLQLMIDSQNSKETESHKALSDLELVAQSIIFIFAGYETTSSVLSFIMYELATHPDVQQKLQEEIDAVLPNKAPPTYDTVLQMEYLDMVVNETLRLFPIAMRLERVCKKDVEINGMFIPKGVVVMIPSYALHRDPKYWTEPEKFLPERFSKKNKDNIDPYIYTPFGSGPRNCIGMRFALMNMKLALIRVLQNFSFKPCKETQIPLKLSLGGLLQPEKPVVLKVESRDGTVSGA
Sequence of Cytochrome P450 2C9 (Homo sapiens) (P11712 whole entry, looked up): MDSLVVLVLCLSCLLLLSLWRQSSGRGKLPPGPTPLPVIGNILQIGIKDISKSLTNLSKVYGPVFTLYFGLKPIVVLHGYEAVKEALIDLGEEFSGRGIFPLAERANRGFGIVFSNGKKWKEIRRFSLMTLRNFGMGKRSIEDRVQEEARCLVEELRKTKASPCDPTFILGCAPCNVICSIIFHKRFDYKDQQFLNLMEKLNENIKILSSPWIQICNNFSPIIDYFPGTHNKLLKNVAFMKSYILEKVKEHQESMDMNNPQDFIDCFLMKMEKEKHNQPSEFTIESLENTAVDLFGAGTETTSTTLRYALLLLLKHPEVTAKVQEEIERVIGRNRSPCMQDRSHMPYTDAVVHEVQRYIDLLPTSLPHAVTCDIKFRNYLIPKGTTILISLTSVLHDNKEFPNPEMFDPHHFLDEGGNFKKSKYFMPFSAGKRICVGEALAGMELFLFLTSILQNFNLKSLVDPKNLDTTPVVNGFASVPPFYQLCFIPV
Sequence of Nuclear receptor subfamily 1 group I member 2 (Rattus norvegicus) (Q9R1A7 whole entry, looked up): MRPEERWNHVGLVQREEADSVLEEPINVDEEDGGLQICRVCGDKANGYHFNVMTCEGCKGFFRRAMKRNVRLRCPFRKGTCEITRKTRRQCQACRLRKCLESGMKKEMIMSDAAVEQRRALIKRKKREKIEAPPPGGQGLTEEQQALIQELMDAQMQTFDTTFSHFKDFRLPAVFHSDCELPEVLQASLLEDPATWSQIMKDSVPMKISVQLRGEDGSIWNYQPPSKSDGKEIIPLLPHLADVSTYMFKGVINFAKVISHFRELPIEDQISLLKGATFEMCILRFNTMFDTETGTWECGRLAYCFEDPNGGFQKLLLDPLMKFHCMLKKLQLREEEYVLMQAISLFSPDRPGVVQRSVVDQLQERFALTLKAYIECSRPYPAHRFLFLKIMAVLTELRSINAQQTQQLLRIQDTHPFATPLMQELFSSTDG
Sequence of Voltage-gated inwardly rectifying potassium channel KCNH2 (Homo sapiens) (Q12809 whole entry, looked up): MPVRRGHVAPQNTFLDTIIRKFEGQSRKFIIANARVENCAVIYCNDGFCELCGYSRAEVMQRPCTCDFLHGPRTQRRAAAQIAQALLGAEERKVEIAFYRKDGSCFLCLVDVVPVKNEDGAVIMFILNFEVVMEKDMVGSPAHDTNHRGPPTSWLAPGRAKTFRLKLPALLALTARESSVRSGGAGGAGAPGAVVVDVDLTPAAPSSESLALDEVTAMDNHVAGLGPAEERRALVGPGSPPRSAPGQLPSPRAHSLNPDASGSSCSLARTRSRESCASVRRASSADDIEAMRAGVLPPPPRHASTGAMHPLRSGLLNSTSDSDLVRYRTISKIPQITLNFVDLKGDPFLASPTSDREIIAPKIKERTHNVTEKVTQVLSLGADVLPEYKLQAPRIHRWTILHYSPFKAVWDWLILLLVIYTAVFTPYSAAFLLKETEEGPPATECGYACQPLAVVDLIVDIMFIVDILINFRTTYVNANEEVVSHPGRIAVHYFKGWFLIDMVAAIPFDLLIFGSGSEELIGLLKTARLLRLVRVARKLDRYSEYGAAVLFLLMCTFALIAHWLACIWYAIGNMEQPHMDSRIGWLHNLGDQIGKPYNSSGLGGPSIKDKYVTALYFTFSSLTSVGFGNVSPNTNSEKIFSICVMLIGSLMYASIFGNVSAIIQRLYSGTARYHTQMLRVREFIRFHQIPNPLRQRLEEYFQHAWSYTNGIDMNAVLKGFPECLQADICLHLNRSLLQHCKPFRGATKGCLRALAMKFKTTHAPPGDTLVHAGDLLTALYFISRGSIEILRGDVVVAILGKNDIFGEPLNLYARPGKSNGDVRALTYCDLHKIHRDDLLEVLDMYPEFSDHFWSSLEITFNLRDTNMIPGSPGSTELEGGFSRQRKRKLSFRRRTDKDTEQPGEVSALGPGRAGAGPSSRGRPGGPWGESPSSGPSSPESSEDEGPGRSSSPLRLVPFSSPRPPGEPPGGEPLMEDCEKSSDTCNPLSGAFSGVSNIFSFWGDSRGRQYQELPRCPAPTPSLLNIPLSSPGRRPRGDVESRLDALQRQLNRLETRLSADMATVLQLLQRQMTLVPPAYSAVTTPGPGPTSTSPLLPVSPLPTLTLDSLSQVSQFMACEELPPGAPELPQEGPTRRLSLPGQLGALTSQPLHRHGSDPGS
Sequence of Cytochrome P450 1A2 (Homo sapiens) (P05177 whole entry, looked up): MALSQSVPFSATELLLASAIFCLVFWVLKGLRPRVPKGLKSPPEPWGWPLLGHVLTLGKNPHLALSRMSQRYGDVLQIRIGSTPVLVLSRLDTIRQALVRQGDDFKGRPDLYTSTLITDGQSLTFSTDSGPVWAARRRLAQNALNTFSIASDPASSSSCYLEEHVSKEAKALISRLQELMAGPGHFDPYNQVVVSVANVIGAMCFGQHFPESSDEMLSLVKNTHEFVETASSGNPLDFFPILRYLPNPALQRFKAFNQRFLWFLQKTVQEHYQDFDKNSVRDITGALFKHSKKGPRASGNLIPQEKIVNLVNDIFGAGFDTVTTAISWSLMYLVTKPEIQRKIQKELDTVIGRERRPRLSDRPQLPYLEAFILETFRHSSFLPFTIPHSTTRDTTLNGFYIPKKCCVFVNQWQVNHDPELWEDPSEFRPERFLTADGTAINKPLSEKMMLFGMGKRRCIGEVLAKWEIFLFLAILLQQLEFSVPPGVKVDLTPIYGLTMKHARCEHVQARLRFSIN
Sequence of Cytochrome P450 2D6 (Homo sapiens) (P10635 whole entry, looked up): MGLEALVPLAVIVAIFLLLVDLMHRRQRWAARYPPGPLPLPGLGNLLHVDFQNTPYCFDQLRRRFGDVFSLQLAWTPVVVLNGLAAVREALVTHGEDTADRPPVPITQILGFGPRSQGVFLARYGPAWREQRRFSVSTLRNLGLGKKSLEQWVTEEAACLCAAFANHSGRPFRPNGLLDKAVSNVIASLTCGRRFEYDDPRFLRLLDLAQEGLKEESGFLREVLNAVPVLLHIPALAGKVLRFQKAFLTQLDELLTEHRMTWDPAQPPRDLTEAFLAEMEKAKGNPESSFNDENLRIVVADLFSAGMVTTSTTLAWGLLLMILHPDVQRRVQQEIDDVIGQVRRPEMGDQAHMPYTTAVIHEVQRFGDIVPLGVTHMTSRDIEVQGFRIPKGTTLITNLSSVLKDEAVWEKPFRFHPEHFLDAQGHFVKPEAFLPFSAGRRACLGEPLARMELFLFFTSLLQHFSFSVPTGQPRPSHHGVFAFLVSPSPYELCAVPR
Sequence of Nuclear receptor subfamily 1 group I member 2 (Homo sapiens) (O75469 whole entry, looked up): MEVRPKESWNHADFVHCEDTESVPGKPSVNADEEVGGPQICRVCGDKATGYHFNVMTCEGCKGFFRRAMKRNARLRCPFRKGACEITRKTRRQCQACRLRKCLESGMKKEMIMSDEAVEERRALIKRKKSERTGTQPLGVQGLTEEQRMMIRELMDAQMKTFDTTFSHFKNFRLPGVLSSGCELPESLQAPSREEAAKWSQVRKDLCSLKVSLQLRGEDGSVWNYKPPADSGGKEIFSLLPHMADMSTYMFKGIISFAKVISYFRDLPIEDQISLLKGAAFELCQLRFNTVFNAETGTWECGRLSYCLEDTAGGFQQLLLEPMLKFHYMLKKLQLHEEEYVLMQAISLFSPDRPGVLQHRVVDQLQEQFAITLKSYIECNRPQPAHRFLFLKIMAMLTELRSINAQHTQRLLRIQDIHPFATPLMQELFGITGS
Sequence of Cytochrome P450 2C19 (Homo sapiens) (P33261 whole entry, looked up): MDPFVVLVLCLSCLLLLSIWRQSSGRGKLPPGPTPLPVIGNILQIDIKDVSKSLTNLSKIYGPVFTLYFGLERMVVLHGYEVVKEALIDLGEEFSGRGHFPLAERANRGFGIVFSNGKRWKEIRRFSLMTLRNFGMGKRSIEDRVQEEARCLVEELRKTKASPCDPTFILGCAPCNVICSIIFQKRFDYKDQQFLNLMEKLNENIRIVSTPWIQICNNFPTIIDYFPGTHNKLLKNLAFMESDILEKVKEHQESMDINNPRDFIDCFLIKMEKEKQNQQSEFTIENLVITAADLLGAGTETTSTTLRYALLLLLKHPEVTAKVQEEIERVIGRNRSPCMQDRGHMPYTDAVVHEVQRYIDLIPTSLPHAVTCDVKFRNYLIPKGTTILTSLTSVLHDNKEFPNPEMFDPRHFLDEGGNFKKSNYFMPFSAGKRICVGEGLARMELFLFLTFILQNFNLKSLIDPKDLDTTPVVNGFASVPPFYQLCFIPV

CC1=NN(c2cc(S(=O)(=O)O)ccc2Cl)C(=O)C1N=Nc1ccccc1 (stereo not given)
inactive: outcome [2] | outcome [4] | Potency [6] | Potency [7] | Potency [8] | Potency [9]
active: Potency [1] 61.1 µM | Potency [3] 54.5 µM | Potency [5] 54.5 µM

O=C(O)CNC(=O)c1ccccc1
inactive: Potency [1] | outcome [2] | Potency [3] | Potency [5] | max activation [10] -5.13% | Potency [11] | Potency [12] | Potency [13] | Potency [6] | Potency [7] | Potency [8] | Potency [9]

CCOC(=O)COC(=O)c1ccccc1C(=O)OCC
inactive: Potency [1] | outcome [2] | outcome [4] | Potency [5] | Potency [14] | Potency [8]
active: Potency [13] 20 µM | Potency [6] 31.7 µM | Potency [7] 7.96 µM

CC(=O)c1ccc2ccccc2c1
inactive: Potency [1] | outcome [2] | Potency [3] | Potency [5] | Potency [14] | Potency [6] | Potency [8] | Potency [9]
active: Potency [13] 28.3 µM | Potency [7] 7.96 µM

C[C@H]1[C@H](NC(=O)/C(=N/OC(C)(C)C(=O)O)c2csc(N)n2)C(=O)N1S(=O)(=O)O (stereo in doubt)
inactive: Potency [1] | outcome [2] | Potency [3] | Potency [5] | max activation [10] -2.74% | Potency [12] | Potency [13] | Potency [6] | Potency [8] | Potency [9]

CC[N+](CC)(CC(=O)Nc1c(C)cccc1C)Cc1ccccc1 (tested in a mixture with another compound)
active: Potency [12] 0.0262 µM | Potency [13] 52.3 µM
inactive: Potency [1] | outcome [2] | Potency [3] | Potency [5] | Potency [7]

CC/C=C\CCOC(C)OCC (stereo not given)
inactive: Potency [1] | outcome [2] | Potency [3] | Potency [14] | Potency [13] | Potency [6] | Potency [8] | Potency [9]

[K+]
inactive: outcome [2] | Potency [3] | Potency [5] | Potency [12] | Potency [13] | Potency [6] | Potency [7] | Potency [8]
active: Potency [14] 27.3 µM

CC(C)CCCO
inactive: Potency [1] | outcome [2] | outcome [4] | Potency [5] | Potency [14] | Potency [12] | Potency [13] | Potency [6] | Potency [7] | Potency [8]

c1ccc(Cc2ccccc2)cc1
active: Potency [7] 35.6 µM
inactive: Potency [1] | outcome [2] | Potency [3] | Potency [5] | Potency [14] | Potency [12] | Potency [8] | Potency [9]

CCCCCCC1CCC(=O)O1 (stereo not given)
inactive: Potency [1] | outcome [2] | Potency [3] | Potency [5] | Potency [14] | Potency [12] | Potency [8] | Potency [9]

CN1CCC(=C2c3ccccc3CCc3cccnc32)CC1
inactive: outcome [2] | Potency [3] | outcome [4] | Potency [5] | Potency [14] | Potency [8]

CCC(C)(CCCC(C)C)OC(C)=O (stereo not given)
inactive: outcome [2] | Potency [3] | Potency [5] | Potency [14] | Potency [6] | Potency [7] | Potency [8]

C=C[Si](OC(C)=O)(OC(C)=O)OC(C)=O
inactive: Potency [1] | outcome [2] | Potency [3] | Potency [5] | Potency [14] | Potency [13] | Potency [6] | Potency [7] | Potency [8]
active: Potency [9] 39.9 µM

CC(=O)c1cnccn1
inactive: Potency [1] | outcome [2] | Potency [3] | Potency [5] | Potency [14] | Potency [12] | Potency [6] | Potency [7] | Potency [8] | Potency [9]

CCN1C=CN(C)C1C (stereo not given)
inactive: Potency [1] | outcome [2] | outcome [4] | Potency [5] | Potency [14] | Potency [12] | Potency [13] | Potency [6] | Potency [7] | Potency [8]

CCCCOCCOC(=O)COc1cc(Cl)c(Cl)cc1Cl
active: Potency [13] 35.6 µM | Potency [7] 39.9 µM | Potency [8] 24.5 µM
inactive: outcome [2] | Potency [3] | outcome [4] | Potency [5] | Potency [14] | Potency [9]

C=CN1CCCCCC1=O
inactive: Potency [1] | outcome [2] | Potency [3] | Potency [5] | Potency [14] | Potency [13] | Potency [6] | Potency [8]

NO
inactive: Potency [1] | outcome [2] | Potency [3] | Potency [5] | Potency [8]

COc1cc2c(cc1OC)-c1cc3ccc(OC)c(OC)c3c[n+]1CC2
inactive: outcome [2] | outcome [4] | Potency [14] | Potency [6] | Potency [8]
active: Potency [12] 9.02 µM | Potency [7] 35.9 µM

Nc1ccccn1
inactive: Potency [1] | outcome [2] | Potency [3] | Potency [5] | Potency [8]

Cc1ncc([C@@H](CCCCCCc2ccc3c(n2)NCCC3)CC(=O)O)cn1
active: Potency [3] 38.6 µM
inactive: Potency [1] | outcome [2] | Potency [14] | Potency [13] | Potency [7] | Potency [8] | Potency [9]

NC(=O)N1c2ccccc2CC(=O)c2ccccc21
active: Potency [7] 3.23 µM
inactive: Potency [1] | outcome [2] | outcome [4] | Potency [5] | max activation [10] -3.02% | Potency [6] | Potency [8]

Cc1onc(-c2c(Cl)cccc2Cl)c1C(=O)Cl
inactive: Potency [1] | outcome [2] | outcome [4] | Potency [14] | Potency [12] | Potency [7] | Potency [8]
active: Potency [13] 21.9 µM | Potency [6] 17.4 µM

Nc1ccn([C@@H]2O[C@H](CO)[C@@H](O)C2(F)F)c(=O)n1
inactive: Potency [1] | outcome [2] | outcome [4] | Potency [5] | max activation [10] -12% | Potency [11] | Potency [12] | Potency [13] | Potency [6] | Potency [7] | Potency [8] | Potency [9]
